Source: PubChem BioAssay (NCI)
“And” between values parts separate entries of the source, which are not always exact repeats. Equal entries are not always repeated. Compounds without any hit were thinned out: in the full panel of roughly 83,000, 20% have a hit.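 Negative percent growth values reflect cell death: -40 means 40% of the cells present at the start died, and -100 means all died.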 Unmarked numbers belong to inactive results. The source made the active and inactive calls. How the source made its calls: active means growth percent below 10; inactive means the rest.

The compounds below were run on MDA-MB-468 breast (assay: NCI-60 one-dose screen, 48 h (100 = growth as untreated, 0 = no growth, -100 = all killed)). Details: 10 µM unless noted.

SMILES | growth
CNc1ccc(CSc2ccc(C)cc2)cc1 | 15.6%
Oc1cc(Nc2ccnc3cc(Cl)ccc23)c2ncccc2c1 | 47.4%
COc1c(N2CC3CCCNC3C2)c(F)cc2c(=O)c(C(=O)N/N=C/c3ccc(Br)cc3)cn(C3CC3)c12 (stereo not given) | 97%
N#Cc1c(-c2ccc(Cl)cc2)nc2c(-c3ccccc3)c(Nc3ccccc3)nn2c1N | 53.4%
CCC12OC(COc3ccccc3)CN1CCN2c1ccccc1 (stereo not given) | 97.4% [100 µM]
COc1ccc2c(c1)sc1nc(-c3ccccc3)c(-c3ccsc3)n12 | 32.5%
Cc1cc(=O)n2nnc3cc(C(F)(F)F)ccc3n12 | 122%
CCCCCCN(CCCCCC)CCC(=O)Nc1ccc(S(=O)(=O)c2ccc(NC(=O)CCN(CCCCCC)CCCCCC)cc2)cc1 | 92.9%
CCOC(=O)C1=C(c2ccccc2)N=C2SC=C(c3cccc([N+](=O)[O-])c3)N2C1c1ccc(O)cc1 (stereo not given) | 93.7%
O=c1scc(-c2ccc(C(F)(F)F)cc2)s1 | 72.5%
COC(=O)[C@]12CCC(C)(C)C[C@H]1[C@H]1C(=O)C[C@@H]3[C@@]4(C)c5c([nH]c6ccccc6c5=O)C(C)(C)[C@@H]4CC[C@@]3(C)[C@]1(C)CC2 | 34.5%
CC(CC(=O)c1ccccc1)c1ccccc1 (stereo not given) | 96.5%
Cc1nc2sc(C(=O)Nc3ccccc3)c(N)c2cc1C(=O)/C=C/c1ccccc1 | 2.08% (active)
CC[C@@H](C)/C=C(C)/C=C/C(=O)c1c(O)c(-c2ccc(OC(=O)[C@@]34CC[C@@](C)(C(=O)O3)C4(C)C)cc2)cn(O)c1=O | -4.05% (active)
C/C(=N\O)c1ccccn1 | 97.6%
C#CCOc1ccc2ncnc(Nc3ccc(NC(=O)C=C)cc3)c2c1 | -22.3% (active)
S=P(N1CC1)(N1CC1)N1CC1 | 106% and 67.8%
CCOC(=O)C#Cc1c(C(=O)OCC)nnn1[C@@H]1O[C@H](CO)[C@H]2OC3(CCCCC3)O[C@H]21 | -19.7% (active)
Cc1cccc2c1O/C(=C\c1ncc([N+](=O)[O-])n1C)C2=O | -12.6% (active)
O=C(Nc1cccc(-n2cc(-c3ccncc3)c(-c3ccc(O)c(Cl)c3)n2)c1)Nc1ccc(Cl)c(C(F)(F)F)c1 | 10%

SMILES | growth
CN1Cc2c(cc(CN3CCCCC3)n2C)C(c2ccc(Br)cc2)C1 (stereo not given) | 56.2%
CCCCCCCCCC[C@@H](C)[C@@H]1CC(=O)N[C@H]([C@@H](C)O)C(=O)N[C@@H](C)C(=O)N[C@H](C)C(=O)N[C@@H](CCC(N)=O)C(=O)N[C@H](Cc2ccc(O)cc2)C(=O)N[C@@H](C(C)CC)C(=O)O1 (stereo not given in full) | 2.46% (active)
c1cnc2[nH]cc(-c3nc(-c4ccsc4)cs3)c2c1 | 74.6%
N/C(=N\S(=O)(=O)c1ccccc1)Nc1nc2ccccc2s1 | 91%
COc1cc(NC(N)=NCCC(C)(C)c2ccc(C(F)(F)F)cc2)ncc1C#N | -39.1% (active)
Nc1n[nH]c2ccc([C@@H]3Nc4ccc5cn[nH]c5c4[C@H]4C5CCC(C5)[C@@H]34)cc12 (stereo not given in full) | -6.84% (active)
C[C@@H](c1ccc2c(c1)[nH]c1ccc(Cl)cc12)c1nc2ccc(Cl)cc2[nH]1 | -37.4% (active)
BrC1CC(Br)c2c1c1c(c3c2C(Br)CC3Br)C(Br)CC1Br (stereo not given) | 79%
Cc1ccc(/C=C(\C#N)n2nnc3cc(F)c(F)cc32)cc1 | 17.3%
Cc1ccc(/C=N\NC(=O)c2[nH]c3ccc(F)cc3c2-c2ccccc2)cc1 | -14.5% (active)
Cc1cccc(Cl)c1NC(=O)c1ccc2nc(NC(=O)NCCN(C)C)sc2c1 | 30.6%
CC(C)(C)c1cc(C=O)cc(C(C)(C)C)c1O | 94.9%
Cc1ccc2c(c1)C13C(=C2Br)CCCN1C(=O)c1ccccc13 (stereo not given) | 69.8%
CC[C@@H](C[C@H](CCO)c1ccccc1)c1cc2ccccc2o1 | 107%
Cc1cc2nc(CC(=O)c3ccncc3)c(=O)[nH]c2cc1C | 102%
CCOC(=O)c1cc(C(=O)c2ccc(Br)cc2)n2cc(C)cc(C)c12 | 108%
Nc1ncnc2c1c(-c1ccc(Oc3ccccc3)cc1)nn2C[C@@H]1SSC[C@H]1O | -0.15% (active)
Cc1cc(CC(=O)NCCO)n(CCO)c(=O)c1 | 113%
CC(C)[C@@]12C[C@@H](OC(=O)COC(=O)c3ccccc3)[C@@](C)(O1)[C@@H]1CC[C@@H](C)[C@H]1[C@@H]2OC(=O)/C=C/c1ccccc1 | 85.4%
O=C(c1ccccc1)[C@H]1[C@@H]2CCCN2[C@]2(C(=O)Nc3ccc(F)cc32)[C@]12C(=O)Nc1ccccc12 | 96.2%
